PubChem BioAssay (EPA / NIEHS)
Values joined by “and” are separate entries in the source; they are usually repeats but may differ in a detail not shown here. Identical values can stand only once. A structure can be active in one record and inactive in another. Active and inactive are the calls of the source. The calls were made as follows: active = hit-call score of the fitted dose curve at least 0.9, where 1 is the maximum; inactive = score below 0.9.

Experiment: APR_HepG2_MicrotubuleCSK_24hr: Apredica 24-hour HepG2 Assay for Microtubule CSK Stabilty (AID 2282909)
Conditions: HepG2 microtubule cytoskeleton imaging, actives raise or lower the signal
Description: APR_HepG2_24hr is a cell-based, multiplexed-readout assay that uses HepG2, a human liver cell line, with measurements taken at 24 hours after chemical dosing in a 384-well plate.APR_HepG2_MicrotubuleCSK_24hr is one of 10 assay component(s) measured or calculated from the APR_HepG2_24hr assay. It is designed to make measurements of protein conformation, a form of conformation reporter, as detected with fluorescence intensity signals by HCS Fluorescent Imaging technology.Data from the assay component APR_HepG2_MicrotubuleCSK_24hr was analyzed into 1 assay endpoint. This assay endpoint, APR_HepG2_MicrotubuleCSK_24hr, was analyzed with bidirectional fitting relative to DMSO as the negative control and baseline of activity. Using a type of conformation reporter, measures of protein for gain or loss-of-signal activity can be used to understand the signaling at the cellular-level. Furthermore, this assay endpoint can be referred to as a primary readout, because this assay has produced multiple assay endpoints where this one serves a signaling function. To generalize the intended target to other relatable targets, this assay endpoint is annotated to the cell morphology intended target family, where the subfamily is cell conformation.
Cells were treated with dimethyl sulfoxide (DMSO) as a solvent control at a final concentration of 0.5% v/v or with compounds in DMSO with a resulting final DMSO concentration of 0.5% v/v. Compound treatment was done at concentrations of 0.39, 0.78, 1.56, 3.12, 6.24, 12.5, 25, 50, 100, and 200 uM in duplicate on each plate. Cells were treated with compounds for 1, 24, or 72 hr. Carbonyl […] m-chloro-phenylhydrazone (CCCP) and taxol were used as positive controls for mitochondrial function and cytoskeletal stability, respectively; DMSO served as the negative control for this experiment. Cells were fixed by the direct addition of 50 uL formaldehyde in Hank's Balanced Salt Solution (HBSS) to a final concentration of 3.7%. After incubation in the fixation medium for 30 min at room temperature (293-298 K), cells were rinsed twice with HBSS and treated with cell permeabilization buffer (16 uL of 0.5% Triton X-100) for 10 min at room temperature (293-298 K) before labeling. For mitochondrial membrane potential and mitochondrial measurements, pre-fixed cells were incubated with 50 uL of MitoTracker Red CMXRos (Invitrogen) at a concentration of 250 nM for 30 min before fixation. In the remaining cases, post-fixed cells were labeled by incubation with a multiplexed mixture of primary antibodies in HBSS for 60 min at room temperature (293-298 K) to detect immunoreactivity of c-Jun (1:500), phospho-histone H3 (1:100), phospho-histone H2A.x (1:200), p53 (1:400), alpha-tubulin (1:200) and Hoechst 33342 (2 ug/mL). Cells were labeled for multiplexed imaging on two separate plates: a) Hoechst 33342, MitoTracker Red, phospho-histone H3, and alpha-tubulin, and b) Hoechst 33342, phospho-histone H2A.x, and c-Jun. A final rinse with HBSS (50 uL) was performed before analysis. The primary and secondary antibodies for the proteins were phospho-histone H3 (rabbit anti-phospho-histone H3 and FITC-donkey anti-rabbit IgG), phospho-histone H2A.x (mouse anti-phospho-histone H2A.x and FITC-donkey anti-mouse IgG), c-Jun (rabbit anti-phospho-c-Jun and Cy3-donkey anti-rabbit IgG), p53 (sheep anti-p53 and Cy5-donkey anti-sheep IgG), alpha-tubulin (mouse anti-alpha-tubulin and Cy5-donkey anti-mouse IgG). These antibodies are available as the CellCiphr HepG2 assay kit (Millipore).Digital images of each well were captured using a Cellomics ArrayScan VTI (Thermo Scientific Cellomics) (0.8 NA objective, 0.63x optical coupler, and XF-93 filter set) at 20x magnification. The images were acquired using the autofocus feature of the ArrayScan instrument, which entails the following steps. First, the camera focuses on channel 1 (Hoechst 33342), where nuclei are identified. Second, a Z offset of 1 um is used for capturing mitochondria (MitoTracker Red). […]
For `COc1cnc(OC)n2nc(NS(=O)(=O)c3c(OCC(F)F)cccc3C(F)(F)F)nc12`, the outcome was “inactive”.
In the case of `CCc1nn(C)c(C(=O)NCc2ccc(C(C)(C)C)cc2)c1Cl`, the AC50 is reported as 19.8 µM (active).
With `COc1ccc(C(c2ccc(OC)cc2)C(Cl)(Cl)Cl)cc1` the AC50 was 69.8 µM (active).
In the case of `Oc1ccccc1-c1ccccc1`, the outcome is reported as “inactive”.
With `N#Cc1cc(Br)c(O)c(Br)c1` the outcome was “inactive”.
In the case of `OC(c1ccc(Cl)cc1)(c1cncnc1)c1ccccc1Cl` (stereo not given), the AC50 is reported as 84.9 µM (active).
With `C=CCC1=C(C)[C@@H](OC(=O)[C@@H]2[C@@H](C=C(C)C)C2(C)C)CC1=O` the AC50 was 55.9 µM (active).
With `Cc1cc(Cl)ccc1OCC(=O)O` the outcome was “inactive”.
In the case of `CCCN(CCC)c1c([N+](=O)[O-])cc(S(N)(=O)=O)cc1[N+](=O)[O-]`, the outcome is reported as “inactive” and the AC50 is reported as 109 µM (active).
In the case of `CCCCNC(=O)n1c(NC(=O)OC)nc2ccccc21`, the outcome is reported as “inactive”.
In the case of `COC(=O)C=C(C)OP(=O)(OC)OC`, the outcome is reported as “inactive”.
For `CC(C)(C)c1ccc(CSc2cnn(C(C)(C)C)c(=O)c2Cl)cc1`, the outcome was “inactive”.
In the case of `CC1=C(C(=O)Nc2ccccc2)SCCO1`, the outcome is reported as “inactive”.
For `CCCCC(CC)COC(=O)c1ccccc1C(=O)OCC(CC)CCCC` (stereo not given), the outcome was “inactive”.
For `CCCCOC(=O)c1ccccc1C(=O)OCCCC`, the outcome was “inactive”.
For `CCOC(=O)C(Cl)Cc1cc(-n2nc(C)n(C(F)F)c2=O)c(F)cc1Cl` (stereo not given), the outcome was “inactive”.
For `CC(C)Oc1cc(-n2nc(C(C)(C)C)oc2=O)c(Cl)cc1Cl`, the AC50 was 46.4 µM (active).
In the case of `CCNc1nc(Cl)nc(NCC)n1`, the outcome is reported as “inactive”.
For `CCOc1cc(Oc2ccc(C(F)(F)F)cc2Cl)ccc1[N+](=O)[O-]`, the outcome was “inactive”.
In the case of `CCCCNC(=O)OCC#CI`, the AC50 is reported as 14.7 µM (active) and the outcome is reported as “inactive”.
In the case of `COC(=O)N(OC)c1ccccc1COc1ccn(-c2ccc(Cl)cc2)n1`, the AC50 is reported as 6.07 µM (active).
For `COP(N)(=O)SC` (stereo not given), the outcome was “inactive”.
For `C=CCC1=C(C)C(OC(=O)C2C(C=C(C)C)C2(C)C)CC1=O` (stereo not given), the AC50 was 30.6 µM (active) and 29.7 µM (active) and the outcome was “inactive”.
In the case of `CC(C)C1(C)N=C(c2nc3ccccc3cc2C(=O)O)NC1=O` (stereo not given), the outcome is reported as “inactive”.
With `C#CCOS(=O)OC1CCCCC1Oc1ccc(C(C)(C)C)cc1` (stereo not given) the AC50 was 38.4 µM (active).
For `COP(=S)(OC)Oc1nc(Cl)c(Cl)cc1Cl`, the outcome was “inactive”.
For `COc1nc(C)nc(NC(=O)NS(=O)(=O)c2ccccc2Cl)n1`, the outcome was “inactive”.
In the case of `COc1nc(C)nc(NC(=O)NS(=O)(=O)c2ccccc2CCC(F)(F)F)n1`, the outcome is reported as “inactive”.
In the case of `CC1COC(Cn2cncn2)(c2ccc(Oc3ccc(Cl)cc3)cc2Cl)O1` (stereo not given), the outcome is reported as “inactive”.
In the case of `CS/C(C)=N/OC(=O)N(C)SN(C)C(=O)O/N=C(\C)SC`, the outcome is reported as “inactive”.
For `COC(=O)C(C)Oc1ccc(Oc2ccc(Cl)cc2Cl)cc1` (stereo not given), the outcome was “inactive”.
In the case of `CCNc1nc(Cl)nc(NC(C)C)n1`, the outcome is reported as “inactive”.
With `CON(C)C(=O)Nc1ccc(Cl)c(Cl)c1` the outcome was “inactive”.
In the case of `COc1nc(NC(C)C)nc(NC(C)C)n1`, the outcome is reported as “inactive”.
In the case of `COC(=O)c1ccccc1C(=O)OC`, the outcome is reported as “inactive”.
In the case of `CC(Oc1ccc(Cl)cc1Cl)C(=O)O` (stereo not given), the outcome is reported as “inactive”.
For `N#CC(CCc1ccc(Cl)cc1)(Cn1cncn1)c1ccccc1` (stereo not given), the AC50 was 104 µM (active).
